Data reported in PubChem BioAssay (NCATS).
A number with no mark means an inactive call. Records with an inconclusive call do not appear. Entries that show only a call come without a potency. Calls of active or inactive are those of the source. Unless noted, calls come from the whole dose curve; as a rule, active = well fitted curve in the direction sought with a large enough effect; inconclusive = small, poorly fitted or top-dose-only effect, or another doubt; inactive = no such curve, though single readings can be large; an effect the other way counts as inactive or inconclusive. Where a SMILES comes first, the peptide text is derived from it. The star is where a group is joined. Hexanoyl = CCCCCC(=O)*

Legend:
[1] = P-glycoprotein substrates identified in KB-8-5-11 adenocarcinoma cell line, qHTS therapeutic library screen (AID 1346987); note: nearly all actives have a fitted effect of over 65% in size; for activity change, negative = cytotoxicity: series mostly up to about 44 µM
In short: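 Human cervical adenocarcinoma KB-8-5-11 cells, selected in colchicine to over-express P-gp and assayed without it, were exposed for 72 h to titrated compounds. An ATP-based luminescent viability signal gave AC50.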

[2] = tested on: Zika virus NS2B-NS3 protease (unlinked complex); experiment: Primary screen GU Rhodamine qHTS for Zika virus inhibitors: Unlinked NS2B-NS3 protease assay (AID 1347159); note: nearly all actives have a fitted effect of over 60% in size; note: potency is the fitted concentration of half-maximal effect
In short: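 Buffer 10 mM Tris-HCl pH 8.0, 0.01% Tween 20. Unlinked protease 25 nM; compound preincubation 15 min, RT, protected from light. Substrate Rhod110, 1.5 microM; ~15% conversion in 15 min.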

[3] = tested on: Zika virus NS2B-NS3 protease (linked construct); experiment: Primary screen NINDS Rhodamine qHTS for Zika virus inhibitors (AID 1347160); note: nearly all actives have a fitted effect of over 55% in size; note: potency is the fitted concentration of half-maximal effect
In short: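 Aprotinin served as in-plate control. Conditions: 25 nM linked NS2B-NS3, pH 8.0 Tris buffer, titrated compounds, 15 min preincubation and 15 min reaction with 1.5 microM Rhod110 substrate at room temperature.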

[4] = Confirmatory screen NINDS Rhodamine qHTS for Zika virus inhibitors (AID 1347161); note: nearly all actives have a fitted effect of over 60% in size; note: potency is the fitted concentration of half-maximal effect
In short: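 Percent inhibition, normalized to uninhibited and enzyme-free controls, is fitted to a 4-parameter Hill equation. Fluorescence change comes from a 15-min cleavage of 1.5 microM bis-peptide Rhodamine110 substrate by 25 nM linked NS2B-NS3 at room temperature.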

[5] = biological target: Peroxisome proliferator-activated receptor alpha (Homo sapiens) (UniProt Q07869); experiment: qHTS assay for small molecule agonists of the peroxisome proliferator-activated receptor alpha (PPARalpha) signaling pathway (AID 651778); conditions: PathHunter PPARalpha complementation, chemiluminescence, 6 h; active compounds read high
Chain of Peroxisome proliferator-activated receptor alpha (Homo sapiens) (Q07869 whole entry, looked up): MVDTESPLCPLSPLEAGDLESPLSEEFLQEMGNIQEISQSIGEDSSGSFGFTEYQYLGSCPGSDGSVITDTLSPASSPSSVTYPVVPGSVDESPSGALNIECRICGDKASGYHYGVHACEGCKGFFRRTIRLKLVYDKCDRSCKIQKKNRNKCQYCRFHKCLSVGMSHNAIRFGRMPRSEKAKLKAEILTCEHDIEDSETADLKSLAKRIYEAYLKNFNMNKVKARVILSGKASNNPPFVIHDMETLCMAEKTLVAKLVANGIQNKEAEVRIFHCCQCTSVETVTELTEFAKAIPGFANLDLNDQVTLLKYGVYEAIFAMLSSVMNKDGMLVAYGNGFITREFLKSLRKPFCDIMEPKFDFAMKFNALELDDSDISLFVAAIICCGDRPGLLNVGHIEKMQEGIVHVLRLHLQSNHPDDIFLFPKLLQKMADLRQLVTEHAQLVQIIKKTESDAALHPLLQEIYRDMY
In short: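 Chemiluminescence from complemented enzyme reported PPARalpha activation in cells after 6 hr of compound treatment at 37 C. The detection reagent was incubated for 60 min at room temperature, and compounds were scored as agonists.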

[6] = biological target: Nuclear receptor ROR-gamma (Homo sapiens) (UniProt P51449); experiment: qHTS assay for small molecule antagonists of the retinoid-related orphan receptor gamma (ROR-gamma) signaling pathway (AID 651802);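 note: CHO cells with doxycycline-induced ROR-gamma expression; luciferase reporter luminescence driven by ROR response element; series mostly up to about 92 µM; nearly all actives have a fitted effect of over 60% in size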
Chain of Nuclear receptor ROR-gamma (Homo sapiens) (P51449 whole entry, looked up): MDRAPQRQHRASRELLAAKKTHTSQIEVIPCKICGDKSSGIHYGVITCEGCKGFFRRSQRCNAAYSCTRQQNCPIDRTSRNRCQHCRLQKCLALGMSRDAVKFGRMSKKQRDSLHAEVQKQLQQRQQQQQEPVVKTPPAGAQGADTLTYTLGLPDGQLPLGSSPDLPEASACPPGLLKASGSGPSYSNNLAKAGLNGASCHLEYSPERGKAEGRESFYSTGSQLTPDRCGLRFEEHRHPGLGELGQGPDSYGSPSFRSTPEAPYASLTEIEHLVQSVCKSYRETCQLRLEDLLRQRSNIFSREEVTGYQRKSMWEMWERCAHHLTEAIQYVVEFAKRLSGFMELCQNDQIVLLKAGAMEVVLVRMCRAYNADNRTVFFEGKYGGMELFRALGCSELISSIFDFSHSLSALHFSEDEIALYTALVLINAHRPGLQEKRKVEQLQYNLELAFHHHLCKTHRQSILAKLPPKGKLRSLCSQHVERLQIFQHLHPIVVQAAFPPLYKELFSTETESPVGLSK
In short: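 Doxycycline-induced reporter activity in engineered CHO cells (TET-inducible ROR, RORE-LUC) was measured by luminescence after 16hr compound exposure at 37C.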

[7] = qHTS assay for small molecule agonists of the antioxidant response element (ARE) signaling pathway measured by Nrf2-dependant transcriptional activity (AID 720636; active = well fitted curve in the direction sought with a large enough effect in the repeat runs; an effect the other way counts as inactive or inconclusive;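 note: HepG2 cells with an ARE-driven luciferase reporter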)
In short: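 We exposed ARE-luc HepG2 cells, seeded in assay medium with 1% dialyzed FBS and allowed 6 hr to adhere, to test compounds overnight (16 hr, 37 C) before measuring luciferase with ONE-Glo.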

[8] = qHTS assay for small molecule antagonists of the retinoid-related orphan receptor gamma (ROR-gamma) signaling pathway - cell viability counter screen (AID 720652; active = well fitted curve in the direction sought with a large enough effect in the repeat runs; an effect the other way counts as inactive or inconclusive;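 note: CHO reporter cells with doxycycline-induced ROR-gamma expression; series mostly up to about 92 µM; compound exposure lasted 16 hr before ATP read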)
In short: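 ATP-based viability readout in the ROR-gamma reporter CHO cells after 16 hr compound exposure under doxycycline induction.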

[9] = qHTS assay for small molecule agonists of the antioxidant response element (ARE) signaling pathway measured by Nrf2-dependant transcriptional activity - cell viability counter screen (AID 720653; active = well fitted curve in the direction sought with a large enough effect in the repeat runs; an effect the other way counts as inactive or inconclusive); conditions: ARE-bla HepG2 viability, CellTiter-Glo ATP luminescence, 16 h; active compounds read low
In short: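 Cytotoxicity counter screen: intracellular ATP quantified by CellTiter-Glo luminescence in the same ARE-bla HepG2 plates, after 16 h compound exposure and a 2 h beta-lactamase substrate step.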

[10] = qHTS assay for cell viability of HEK293 cells (AID 743288); conditions: ATP luminescence (CellTiter-Glo), 18 h, active compounds read low; note: nearly all actives have a fitted effect of over 50% in size
In short: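 Viable-cell counts were inferred from luciferase-based ATP content in HEK293 cells seeded at 2,000/well, pre-incubated ≥5 h, then dosed with DMSO-solubilised compounds for 18 h at 37 C.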

[11] = qHTS assay for cell viability of the p53RE-bla HCT-116 cell line (AID 743292); note: nearly all actives have a fitted effect of over 55% in size
In short: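 In this qHTS counter-screen, metabolically competent p53RE-bla HCT-116 cells were counted via their ATP content. Compounds were applied for 16 h at 37 C and luciferase-coupled luminescence was measured.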

[12] = tested on: Zika virus NS2B-NS3 protease (linked construct); experiment: Confirmatory screen NINDS AMC qHTS for Zika virus inhibitors (AID 1347152); note: potency is the fitted concentration of half-maximal effect; nearly all actives have a fitted effect of over 70% in size
In short: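 Enzyme (1 nM, linked construct) was preincubated with compound for 15 minutes at room temperature in 10 mM Tris-HCl pH 8.0 with 0.01% Tween 20. Bz-Nle-Lys-Arg-Arg-AMC was then added to 10 microM, and AMC fluorescence was recorded immediately and after 15 minutes.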

[13] = tested on: Zika virus NS2B-NS3 protease (unlinked complex); experiment: Confirmatory screen GU AMC qHTS for Zika virus inhibitors (AID 1347153);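 note: enzyme at 25 nM with substrate at 10 µM below its Km of 18.3 µM; potency is the fitted concentration of half-maximal effect; nearly all actives have a fitted effect of over 70% in size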
In short: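 Noncovalent NS2B hydrophilic domain/NS3 protease complex (25 nM) in 10 mM Tris-HCl pH 8.0, 0.01% Tween 20 was preincubated 15 min at room temperature with compounds. Then 10 µM AMC substrate (Km 18.3 µM) was added; fluorescence was read over 15 min and fitted to a 4-parameter Hill equation.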

[14] = tested on: Zika virus NS2B-NS3 protease (linked); experiment: 384 well plate NINDS AMC confirmatory qHTS for Zika virus inhibitors (AID 1347163); note: potency is the fitted concentration of half-maximal effect; nearly all actives have a fitted effect of over 50% in size
In short: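 Enzyme (5, 30 or 60 nM final) first met test compounds for ~15 min. The AMC-tagged peptide Ac-VKTGKR-AMC followed at 30 microM. Fluorescence was then recorded at 25 min and scaled against no-enzyme and no-inhibitor wells.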

[15] = tested on: Zika virus NS2B-NS3 protease (linked construct); experiment: 384 well plate NINDS Rhodamine confirmatory qHTS for Zika virus inhibitors (AID 1347164);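 note: fluorescence from protease cleavage of Ac-LKRR-rhodamine 110 substrate; potency is the fitted concentration of half-maximal effect; nearly all actives have a fitted effect of over 65% in size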
In short: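 Enzyme (final 5/30/60 nM) + cpd (DMSO), ~15 min; add Ac-LKRR-Rd 10 microM final; 25 min RT, dark; FI ex 485/em 538; normalized to no-enzyme, no-inhibitor ctrls; aprotinin intraplate ctrl.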

O=C(NC/C=C/CN1CCN(c2cccc(Cl)c2Cl)CC1)c1ccc(-c2ccccn2)cc1
Potency [1]: inactive | Potency [2]: inactive | Potency [3]: inactive

C/C=C(\C)C(=O)OC[C@H]1O[C@@H](O[C@H]2[C@@H](O[C@H]3O[C@H](COC(=O)/C(C)=C/C)[C@@H](O)[C@H](O)[C@H]3O[C@@H]3O[C@H](COC(=O)/C(C)=C/C)[C@@H](O)[C@H](OC(=O)/C(C)=C/C)[C@H]3O)O[C@H](COC(=O)/C(C)=C/C)[C@@H](O)[C@@H]2O)[C@H](O)[C@@H](O)[C@@H]1O
activity change, negative = cytotoxicity [1]: 0.351% [at 9.29 µM] | Potency [2]: inactive | Potency [3]: inactive

CC1(C)CC[C@]2(C(=O)O)CC[C@]3(C)C(=CCC4[C@@]5(C)CC[C@H](O)C(C)(C)C5CC[C@]43C)C2C1 (stereo partly drawn)
Potency [1]: inactive | Potency [3]: inactive

COC(=O)C1=COC(OC2OC(CO)C(O)C(O)C2O)C2C(C)C(OC(=O)/C=C/c3ccc(O)cc3)C(O)C12 (stereo not drawn)
Potency [1]: inactive | Potency [2]: 28.2 µM (active) | Potency [3]: inactive

O=C(O)CC/C=C\C[C@H]1CO[C@@H](c2ccccc2Cl)O[C@H]1c1ccccc1O
Potency [1]: inactive | Potency [2]: inactive | Potency [4]: 44.1 µM (active)

COC(=O)C1=CO[C@@H](O[C@@H]2O[C@H](CO)[C@@H](O)[C@H](O)[C@H]2O)[C@H]2[C@@H]1C=C[C@]21C=C([C@H](C)OC(=O)/C=C/c2ccc(O[C@@H]3O[C@H](CO)[C@@H](O)[C@H](O)[C@H]3O)cc2)C(=O)O1
Potency [1]: inactive | Potency [2]: inactive | Potency [3]: inactive

CC(C)CC(=O)OC[C@@]1(O)C[C@@]23CC[C@H]4[C@@](C)(CCC[C@@]4(C)C(=O)O)[C@@H]2CC[C@@H]1C3
Potency [1]: inactive | Potency [3]: inactive

C=C(C(=O)O)C1CC(OC(=O)CC(C)CC)C2(C)CCCC(=C)C2C1 (stereo not drawn)
Potency [1]: inactive | Potency [3]: inactive

COC(=O)[C@H](O)[C@H]1C(C)(C)[C@H](OC(C)=O)[C@@]2(O)C(=O)[C@]1(C)C1CC[C@]3(C)C(CC(=O)O[C@H]3c3ccoc3)[C@]13O[C@@H]32 (stereo partly drawn)
Potency [1]: inactive | Potency [2]: inactive | Potency [3]: inactive

CCOC(=O)COc1ccc2c(c1)C[C@@H](NC[C@H](O)c1cccc(Cl)c1)CC2
Potency [1]: inactive | Potency [2]: inactive | Potency [3]: inactive

CC1=CC(=O)CC(C)(C)C1CCC(C)O[C@@H]1O[C@H](CO)[C@@H](O)[C@H](O)[C@H]1O (stereo partly drawn)
Potency [1]: inactive | Potency [2]: inactive | Potency [3]: inactive

CCCCCC(=O)N1CCC[C@H]1C(=O)N[C@@H](Cc1ccc(O)cc1)C(=O)OC (Hexanoyl-Pro-Tyr-OMe)
Potency [1]: inactive | Potency [2]: inactive | Potency [4]: inactive

CC(C)C1(O)C=C2C(=O)CC3C(C)(C(=O)O)CCCC3(C)C2CC1 (stereo not drawn)
Potency [1]: inactive | Potency [2]: inactive | Potency [3]: inactive

COc1cc(C[C@@]2(O)CO[C@@H](c3ccc(O[C@@H]4O[C@H](CO)[C@@H](O)[C@H](O)[C@H]4O)c(OC)c3)[C@H]2CO)ccc1O
Potency [1]: inactive | Potency [2]: inactive | Potency [3]: inactive

COC(=O)C1(O)C(OC(C)=O)CCC2C3(CC(c4ccoc4)OC3=O)C(C)=CCC21C(=O)OC (stereo not drawn)
Potency [1]: inactive | Potency [2]: inactive | Potency [3]: inactive

CC(=O)OC1(C)CC(O)C2(O)C=COC(OC3OC(CO)C(O)C(O)C3O)C12 (stereo not drawn)
Potency [1]: inactive | Potency [2]: inactive | Potency [3]: inactive

COc1cc([C@@H](O[C@@H]2O[C@H](CO)[C@@H](O)[C@H](O)[C@H]2O)[C@@H]2CO[C@H](c3ccc(O)c(OC)c3)[C@H]2CO)ccc1O
Potency [1]: inactive | Potency [2]: inactive | Potency [3]: inactive

C=C1C[C@]23C[C@@]1(O)CC[C@H]2[C@@]12C=C[C@H](O)[C@@](C)(C(=O)O1)[C@H]2[C@@H]3C(=O)O
max response [5]: -2.22% | outcome [6]: inactive | outcome [7]: inactive | outcome [8]: inactive | max response [9]: 2.88% | max response [10]: 3.04% | outcome [11]: inactive | Potency [1]: inactive | Potency [2]: inactive | Potency [3]: inactive

CC(=O)OC1CC(C(C)(C)O)OC2CCC3(C)OC4=C(C(=O)C=C5C(C)C(OC(C)=O)C6(C)C(C)OC546)C(O)C3C12C (stereo not drawn)
Potency [1]: inactive | Potency [2]: inactive | Potency [3]: inactive

COC(=O)Cn1nc(-c2cccc(OC)c2)c2ccccc21
Potency [1]: inactive | Potency [2]: inactive | Potency [3]: inactive

O=C(/C=C/C=C/c1ccc2c(c1)OCO2)N1CCCCC1
max response [5]: -0.461% | max response [9]: 3.3% | max response [10]: -12.5% | outcome [11]: inactive | Potency [1]: inactive | Potency [2]: inactive | Potency [3]: inactive

CC1C2=CC(=O)OC2(O)CC2C1C(O)CC1C(C)(CO)CCCC21C (stereo not drawn)
Potency [1]: inactive | Potency [2]: inactive | Potency [3]: inactive

C=C1CC/C=C(/CO)C(=O)C[C@@H]2[C@@H]1C[C@@]2(C)COC(C)=O
Potency [1]: inactive | Potency [3]: inactive

Cc1ccc([C@@H]2CC=C(C(=O)O)[C@H](c3ccc(C(C)(C)C)cc3)N2S(=O)(=O)c2ccc(C)cc2)cc1
Potency [12]: 15.6 µM (active) | Potency [13]: 19.7 µM (active) | Potency [2]: 2.51 µM (active) | Potency [3]: 2.24 µM (active) | Potency [4]: 2.78 µM (active) | Potency [14]: 3.55 µM (active) | Potency [15]: 4.47 µM (active)
